Luciferase inh – inhibitors of firefly (Photinus pyralis) luciferase; actives 2.5% (n = 76,000); purified P. pyralis luciferase, luminescence, biochemical; Potency, µM (highest dose often 115 µM), actives largely listed as inhibitors; P08659; further: nearly all actives have a fitted effect of over 65% in size
Target sequence (P08659 whole entry, looked up): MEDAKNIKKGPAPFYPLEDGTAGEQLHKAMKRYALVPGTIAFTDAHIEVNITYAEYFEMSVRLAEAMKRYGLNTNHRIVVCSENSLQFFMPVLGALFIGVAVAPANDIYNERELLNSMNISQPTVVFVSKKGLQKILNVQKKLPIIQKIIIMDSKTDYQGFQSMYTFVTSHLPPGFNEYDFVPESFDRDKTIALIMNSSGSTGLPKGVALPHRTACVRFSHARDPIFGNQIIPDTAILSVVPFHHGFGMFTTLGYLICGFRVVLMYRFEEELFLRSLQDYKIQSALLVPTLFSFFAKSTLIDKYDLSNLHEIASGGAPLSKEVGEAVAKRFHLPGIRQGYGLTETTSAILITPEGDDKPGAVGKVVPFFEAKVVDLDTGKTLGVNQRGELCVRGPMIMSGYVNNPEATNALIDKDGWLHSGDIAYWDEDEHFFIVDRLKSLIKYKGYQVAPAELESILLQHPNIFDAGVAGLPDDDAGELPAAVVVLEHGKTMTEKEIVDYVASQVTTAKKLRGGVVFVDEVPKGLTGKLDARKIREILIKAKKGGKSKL
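Purified P. pyralis luciferase (10nM final) in 50mM Tris acetate pH 7.5, 10mM Mg acetate, 0.01% Tween-20, 0.05% BSA with 10uM D-luciferin and 10uM ATP. Compounds titrated qHTS. Luminescence imaged on CCD.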
HEK cytotox – cytotoxic compounds in HEK 293 cells; HEK 293 viability, ATP luminescence (CellTiter-Glo), 48-72 h; Potency, µM (titrated, usually from 115 µM), hits mostly inhibitors; actives 6.6% (n = 94,000); AID 1345083; further: nearly all actives have a fitted effect of over 60% in size
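ATP-coupled CellTiter-Glo luminescence served as viability read-out, recorded 10 min after reagent addition at room temperature. HEK 293 cells, 250 cells/well, had been incubated with pintool-transferred compound for 48 or 72 hr at 37 degree Celsius.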
3T3 cytotox – kills NIH 3T3 cells; NIH 3T3 viability, CellTiter-Glo ATP luminescence, 48-72 h; Potency, µM (top dose mostly 96.7 µM), hits mostly inhibitors; actives 4.3% (n = 94,000); AID 1345082; further: nearly all actives have a fitted effect of over 55% in size
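NIH 3T3 cells at 400 cells/well received 23 nL of compound by pintool and were incubated 48 or 72 h at 37 °C. Viability was read as ATP-coupled CellTiter-Glo luminescence.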
hNpr1 antagonist – blocks ANP-stimulated signaling of human Npr1 receptor. actives 1.6% (n = 76,000). AID 1347048. HEK293 hNpr1 GloSensor cGMP, ANP-stimulated luminescence. Potency, µM (titrated, usually from 46.3 µM), actives largely listed as inhibitors. P16066; calls by dose curve; further: nearly all actives have a fitted effect of over 60% in size
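Compound pre-incubated 30 min at room temperature on GloSensor-loaded HEK293 cells stably carrying hNpr1 and the pGS-40F cGMP biosensor. Stimulation uses hNppA at 0.1 nM final; luminescence is taken at baseline and 20 min post-agonist.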
Hits are given with their value; . = inactive; ? = inconclusive; / = not tested or not shown. Hits are enriched below; roughly 11% of the tested compounds scored in any of these assays. Unless noted, the call rests on the fitted dose curve; in most records, active means well fitted curve in the direction sought with a large enough effect; inconclusive means small, poorly fitted or top-dose-only effect, or another doubt; inactive means no such curve, though single readings can be large; an effect the other way counts as inactive or inconclusive.

SMILES | Luciferase inh | HEK cytotox | 3T3 cytotox | hNpr1 antagonist
COc1ccc(-c2nc(C)nc3c2CN(C(=O)c2ccccc2Cl)CC3)cc1 | / | . | . | /
CN(C)CCCOCC1(C)COc2ccc(C(=O)Nc3ccc(F)c(Cl)c3)cc2N1 (centres undefined) | . | 63µM | 40µM | .
CN(C)c1ccc(C(=O)N2CCC(n3cc(-c4nc(C5CC5)no4)nn3)C2)cc1 (centres undefined) | . | ? | . | .
Cc1ccc2nc(CO[C@H]3CN(Cc4ccc(Cl)cc4)C[C@H]3F)[nH]c2c1 | . | 89µM | ? | ?
Cc1noc(-c2ccc3c(c2)OCO3)c1C(=O)N1CCC(Cc2ccc(F)cc2)CC1 | . | 28µM | 35µM | ?
CO[C@H]1CN(C(C)C)[C@H]1C1CCN(C(=O)c2cc(C)nn2C)CC1 | / | . | . | /
COc1cccc(C(=O)Nc2ccc3c(c2)CN(Cc2ccc(F)cc2)C(=O)C(C)O3)c1 (centres undefined) | . | ? | ? | .
O=C1NCCOCCCN(S(=O)(=O)c2cccc3cccnc23)[C@H]2CCCC[C@@H]12 | . | . | . | .
Cn1cc(-c2cnc(Nc3ccncc3)c3c2CCO3)cn1 | . | ? | 89µM | .
O=C(O)CCn1ncc2cc(OCC3CCN(C(=O)Oc4ccccc4)CC3)ccc21 | . | . | 28µM | /
Cn1ncc2c(C(=O)NC3CCCCC3)cc(-c3ccccc3F)nc21 | / | . | . | /
O=[N+]([O-])c1cccc(-c2noc([C@@H]3C[C@@H](O)CN3Cc3ccccc3)n2)c1 | . | . | . | .
O=C(c1ccc(Cl)nc1)N1CCC2(C1)C(=O)N(CCc1ccccc1)c1ccccc12 (centres undefined) | . | ? | ? | .
O=C(c1ccccc1F)N1CCC2(CC1)CCN(CCc1ccccc1)c1ccccc1O2 | . | ? | ? | .
O=C1COc2ccc(-c3cc(F)cc(F)c3)nc2CN1Cc1ccccc1F | . | 89µM | ? | .
CC(C)CNC(=O)c1coc(COc2ccc3c(c2)C(c2cccc(F)c2)N(C(=O)C2CC2)CC3)n1 (centres undefined) | . | 14µM | 13µM | ?
COc1ccc2c(c1)OC[C@@H]1CN(CCC#N)C(=O)CCN(C(=O)CC(C)C)[C@H]21 | / | . | ? | /
Cc1noc2c(NCc3ccccc3)cc(-c3cccnc3)nc12 | . | . | ? | .
CN(C)c1cccc(-c2cnc(Nc3cncnc3)c3c2CCO3)c1 | . | ? | ? | .
CSCCCN1CCC2(CC1)CCN(Cc1ccsc1)CC2CO (centres undefined) | . | . | . | .
O=C(NCCc1ccc(Cl)cc1)c1ccc2nnc(Cc3ccc(Cl)cc3)n2c1 | / | 28.2µM | 28.2µM | /
CN1CCN(Cc2cn3c(=O)n(C)cc(-c4cccc(OC(F)(F)F)c4)c3n2)CC1 | . | ? | ? | .
O=C(Nc1cccc2ccccc12)O[C@@H]1CO[C@H]2[C@@H]1OC[C@@H]2NC(=S)Nc1ccc(Cl)cc1 | . | 39.8µM | ? | .
CC(C)CNC(=O)c1ccc2c(c1)C1(CCCN(CC3CC3)C1)CN2C (centres undefined) | . | ? | . | .
Cc1cc(OC2CN(Cc3cccc4ccccc34)C2)ccc1F | . | 100µM | ? | .
SMILES | Luciferase inh | HEK cytotox | 3T3 cytotox | hNpr1 antagonist
COCCCNC(=O)[C@@H]1Cc2cn(Cc3cc(C)on3)c3cccc(c23)[C@H](CC(C)C)N1 | . | 35.5µM | ? | .
CN(C)c1ccc(-c2ccnc(N[C@H]3CO[C@H]4[C@@H]3OC[C@H]4OC(=O)Nc3cccc(C(F)(F)F)c3)n2)cc1 | . | 31.6µM | ? | .
O=c1cc2c(nn1Cc1cccc(Br)c1)CCCCC2 | 32µM | ? | ? | .
CNC(=O)CCn1ncc2cc(OCc3ccccc3-c3cncc(OC)c3)ccc21 | 22µM | 79µM | ? | .
C=CCOc1c(OC)ccc2c1CN(Cc1ccccc1)C(=O)CCN2CC(C)O (centres undefined) | / | . | ? | /
O=C(NC[C@H]1Cn2c(-c3ccc4c(c3)OCO4)cnc2CO1)Nc1ccccc1 | ? | ? | ? | .
O[C@@H]1C[C@@H](c2nc(-c3ccc(F)cc3)no2)N(Cc2ccc(F)cc2)C1 | . | 100µM | ? | .
CCOc1ccccc1CNC(=O)c1c(C)noc1-c1ccc2c(c1)OCO2 | . | ? | ? | .
O=C(Cc1c[nH]c2ncc(-c3cccc(CO)c3)cc12)NCc1cccnc1 | . | . | ? | .
COCCOc1ncccc1-c1noc([C@@H]2CCCN2Cc2cccc(C#N)c2)n1 | . | ? | . | .
CCCNC(=O)N1CCC(c2noc(COc3ccc(C)cc3)n2)CC1 | . | ? | . | .
O=C(N[C@H]1C[C@H]2C(=O)Nc3ccc(-c4cccs4)cc3C(=O)N2C1)c1ccccc1 | . | 31.6µM | ? | ?
